# Laboratory results published in ChEMBL document CHEMBL4513216, “Probing the Open Global Health Chemical Diversity Library for Multistage-Active Starting Points for Next-Generation Antimalarials” (ACS Infect Dis, 2020).
# Among all 69,000 compounds or so, about 8,600 (12%) showed an effect of 50% or more. The sample holds strong results, similar compounds and a random draw of the others, so the mix is not that of the screen.
# Test system: Plasmodium berghei
# Test: Screen against P. berghei liver stage (PbLuc), transformed with Luciferase, at 10uM
# Format: functional, HepG2
# Conditions: tested at 10 uM
row,Compound,INHIBITION [%]
1,CN(Cc1nnc2ccccn12)C(=O)CCNC(=O)C(C)(C)C,8.77
2,Cn1ncc(C(=O)N2CCN(C(=O)c3ccco3)CC2)c1Cl,36.5
3,CCc1cc(CNC(=O)c2cc(NC(=O)C(C)C)ccc2Cl)[nH]n1,21.2
4,Cc1ccc(C(=O)N2CCN(Cc3ccccc3)CC2)n1C,27.6
5,COc1cccc(-c2noc(C3CCN(Cc4cccs4)C3)n2)c1 (configuration not stated),49.6
6,Cc1ccc(CCC(C)NC2CCN(C(N)=O)CC2)cc1 (configuration not stated),-4.15
7,CNc1cc(N2CCCC2CNCc2cccnc2)ncn1 (configuration not stated),-3.19
8,Cc1cccc(C2(C(=O)NC(C)Cn3ccnc3)CC2)c1 (configuration not stated),35.9
9,COc1ccc2[nH]cc(-c3ccnc(NC4CCCC4)n3)c2c1,90.1
10,O=C(Cc1ccn[nH]1)Nc1cncc(Br)c1O,22.6
11,c1cncc(-c2nnn3c2COCC(CNC2CCOCC2)C3)c1 (configuration not stated),33.4
12,Cc1noc(C)c1CS(=O)(=O)C(C)C(=O)N(C)c1ccccc1 (configuration not stated),11.5
13,CNS(=O)(=O)CCNC(=O)[C@@]12CNC[C@@H]1CN(C1CCCC1)C2,28.7
14,CC(C)c1noc(CCCC(=O)NC2CCS(=O)(=O)C2)n1 (configuration not stated),-7.46
15,O=C(NCc1ccc2c(c1)CCCO2)C1CNCCO1 (configuration not stated),12.9
16,Cc1nnc(CNCC2(O)CCCN(Cc3ccc(F)c(F)c3)C2=O)[nH]1 (configuration not stated),-1.33
17,CNS(=O)(=O)c1cccc(CNC(=O)c2cc(C)no2)c1,-4.16
18,Cn1cc(CN2CCC3(CC(=O)N(c4ccc5c(c4)OCO5)C3)C2)cn1 (configuration not stated),27.3
19,CCC1CN(C)c2ccccc2CN1C(=O)Nc1cccc(F)c1 (configuration not stated),60.2

row,Compound,INHIBITION [%]
1,CC(C)Oc1ncccc1CNC(=O)N1CCC(C(N)=O)C1 (configuration not stated),40.3
2,COc1ccc(C2=CCN(C(=O)CN(C)Cc3ccco3)CC2)cc1,46.2
3,Cc1nc(C)n(CC2CCCN(CCC(=O)NC3CCCC3)C2)n1 (configuration not stated),-8.11
4,Cc1cc(CN2CCN(C(=O)NC(C)c3ccc(C)o3)CC2)on1 (configuration not stated),13.75
5,COC(=O)[C@H](C)NC(=O)c1nc(C2CC2)n(-c2ccccc2Cl)n1,-20.8
6,CCn1ccc(-c2cc(C(=O)O)n3nc(C)c(Cl)c3n2)n1,12.3
7,CC(C#N)CSc1ccccc1NCC(=O)NC(C1CC1)C1CC1 (configuration not stated),43.4
8,CCc1nnc2n1CCN(C(=O)CN(C)C1CC1)C2,51.1
9,C[C@H]1CCCCN1CCCNc1nccc(-c2c[nH][nH]c2=O)n1,23.4
10,Cc1csc2c(=O)n(CCSc3cnn[nH]3)cnc12,18.5
11,CN(C)c1nc2c(c(N3CCCC3)n1)CCN(C(=O)c1ccc[nH]1)CC2,34.5
12,CCc1ccccc1NCc1nc2[nH]c(C)c(C)c(=O)n2n1,52.5
13,CCCN(CCC)CCNc1c(-c2ccccc2)c(=O)c1=O,49.5
14,c1coc(-c2nc(CNC3CCCNC3)no2)c1 (configuration not stated),-25.6
15,O=C([C@@H]1C[C@@H]2CCN(C3CCOCC3)C[C@@H]2O1)N1CCCC1,-24.1
16,CN(C)c1cc(CNC(=O)c2ccccc2Cl)ccn1,-7.35
17,Cc1sc2nc(C(F)(F)F)nc(N3CCN(C)CC3)c2c1C,65.8
18,Cc1cc(C(F)(F)F)n2nc(C3CCCN3C3CCSCC3)cc2n1 (configuration not stated),5.535
19,Cc1cc(NC(=O)CN2CCCC2Cn2nc(C)nc2C)n(C)n1 (configuration not stated),38.8

row,Compound,INHIBITION [%]
1,CCN(C)C(=O)c1cccc(S(=O)(=O)NCCc2csc(N)n2)c1,48
2,COc1ccc(CN2CCC(c3cc(O)nc(C)n3)C2)c(OC)c1 (configuration not stated),-12.2
3,Cc1ccc(C(=O)N2CCC3(CC2)CC(N2CCCC2)C3)cc1,39.9
4,Cc1nc(N2CCCC2)nc2c1CN(C(=O)N(C)C)CC2,37.1
5,COC(=O)NCC(=O)N(C)Cc1csc(-c2cccs2)n1,49.2
6,CN1CCCC(c2cccc(-c3cccc(C(F)(F)F)c3)n2)C1 (configuration not stated),45.2
7,COc1cccc(-c2c[nH]c(C)n2)c1F,-114
8,CC(C)N1CCCC(C(=O)N2CCN(c3nsc4ccccc34)CC2)C1 (configuration not stated),58.5
9,Cc1nc2ccccc2nc1NCc1cccc(OCC2CCCO2)c1 (configuration not stated),83.9
10,CNC(=O)C1(c2cnccn2)CCCN1C(=O)c1ccc(OC)cc1 (configuration not stated),20.8
11,Cc1ccc2cc(C(=O)N3CCCC3Cn3cccn3)[nH]c2c1 (configuration not stated),-167
12,Cc1noc(CCCC(=O)NCC2CCS(=O)(=O)C2)n1 (configuration not stated),-7.35
13,COC(=O)CN1CCC(C(=O)c2cc(F)ccc2F)CC1,15.3
14,CC(C)=CCN1CCN(CCCc2ccccc2)[C@H]2CS(=O)(=O)C[C@H]21,51.3
15,Cn1cccc(NC(=O)NCc2cccc(CO)c2)c1=O,42.4
16,CC(C)CC(=O)NS(=O)(=O)c1ccc(C#N)cc1C(F)(F)F,2.3
17,Cc1cccc(C)c1OCC(O)CNCc1c(C)nn(C)c1N(C)C (configuration not stated),19.4
18,Cc1ccccc1C(=O)NC[C@@H]1CCN(C(=O)C2(O)CCCC2)C[C@H]1O,69.3
19,COCCN1C(=O)CC[C@@H]2[C@H]1CCN2C(=O)C1CCOCC1,52.3
